The record followed here is PubChem BioAssay (NCATS).

Inconclusive results are not listed. The source made the active and inactive calls. Calls follow the shape of the dose curve; as a rule, active = well fitted curve in the direction sought with a large enough effect; inconclusive = small, poorly fitted or top-dose-only effect, or another doubt; inactive = no such curve, though single readings can be large; an effect the other way counts as inactive or inconclusive.

The nature of assay [1]: qHTS of pediatric cancer cell lines to identify multiple opportunities for drug repurposing: Primary screen for A673 cells (AID 1347092). Also: nearly all actives have a fitted effect of over 45% in size. Also: potency is read from the fitted curve at half-maximal effect. Summed up: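 A673 cells (500-1,000 cells/well in growth media) were pre-incubated 5 h at 37 degrees C, then exposed to compounds for 48 h. Viability was read as CellTiter-Glo luminescence; concentration-response curves came directly from the primary screen.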
(In general: qHTS replaces the single test concentration by a dilution series.)

The nature of assay [2]: qHTS of pediatric cancer cell lines to identify multiple opportunities for drug repurposing: Primary screen for SK-N-MC cells (AID 1347093). Also: potency is read from the fitted curve at half-maximal effect. Summed up: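 Metabolically active cells were quantified by ATP-dependent luminescence (CellTiter-Glo, 15 min at room temperature) following 48 h treatment. Cells had been plated at 500-1,000 per well and settled for 5 h beforehand.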

Assay [3] is described as follows: qHTS of pediatric cancer cell lines to identify multiple opportunities for drug repurposing: Primary screen for U-2 OS cells (AID 1347096). Also: nearly all actives have a fitted effect of over 50% in size. Summed up:
(§1)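 Viability after 48 h compound treatment at 37C, 500-1,000 cells/well, read as ATP luminescence with CellTiter-Glo. Primary screens used 11-point (MIPE, 0.78 nM-46 µM) or 8-point (NPC, 0.59 nM-46 µM) final concentrations; follow-up screens used 11-point dilutions.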

A short description of assay [4]: qHTS of pediatric cancer cell lines to identify multiple opportunities for drug repurposing: Primary screen for SK-N-SH cells (AID 1347098). Also: nearly all actives have a fitted effect of over 65% in size. Also: potency is read from the fitted curve at half-maximal effect. The procedure, abridged: (§2)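 Cells (500-1,000/well) rested 5 h, then received compounds for 48 h; metabolically active cells were measured by CellTiter-Glo luminescence. Final concentrations spanned up to 46 µM (MIPE, 11-point) or 0.59 nM-46 µM (NPC, 8-point) in primary screens, 11-point in follow-ups.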

Assay [5] can be described thus: qHTS of pediatric cancer cell lines to identify multiple opportunities for drug repurposing: Primary screen for NB1643 cells (AID 1347099). Also: nearly all actives have a fitted effect of over 50% in size. Also: potency is read from the fitted curve at half-maximal effect. The procedure, abridged: (§3)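 Primary screen of approved and investigational compounds on cells in growth media at 37 degrees C, 5% CO2. MIPE set at 11-point and NPC set at 8-point dilutions; viability scored by ATP-based luminescence at 48 hours.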

Assay [6] can be described thus: qHTS of pediatric cancer cell lines to identify multiple opportunities for drug repurposing: Primary screen for Rh18 cells (AID 1347102). Also: nearly all actives have a fitted effect of over 65% in size. Also: potency is read from the fitted curve at half-maximal effect. The procedure, abridged:
as §1

Assay [7] is described as follows: qHTS of pediatric cancer cell lines to identify multiple opportunities for drug repurposing: Primary screen for OHS-50 cells (AID 1347103). Also: nearly all actives have a fitted effect of over 40% in size. Also: potency is read from the fitted curve at half-maximal effect. Summed up: as §2
The nature of assay [8]: qHTS of pediatric cancer cell lines to identify multiple opportunities for drug repurposing: Primary screen for MG 63 (6-TG R) cells (AID 1347105). Also: nearly all actives have a fitted effect of over 50% in size. Also: potency is read from the fitted curve at half-maximal effect. Summed up: as §3
A short description of assay [9]: qHTS of pediatric cancer cell lines to identify multiple opportunities for drug repurposing: Primary screen for control Hh wild type fibroblast cells (AID 1347106).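 Also: series mostly up to about 46 µM; a drop in luminescence marks cytotoxicity and a rise apparent proliferation; nearly all actives have a fitted effect of over 55% in size.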 The procedure, abridged:
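Cells (500-1,000/well) in growth media were settled 5 h at 37 degrees C, then given compounds for 48 h. Viability was read as CellTiter-Glo luminescence. Primary runs used MIPE at 11 points (0.78 nM-46 µM) and NPC at 8 points (0.59 nM-46 µM); follow-ups used 11 points.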

The nature of assay [10]: qHTS of pediatric cancer cell lines to identify multiple opportunities for drug repurposing: Primary screen for NB-EBc1 cells (AID 1347095). Also: potency is read from the fitted curve at half-maximal effect. The procedure, abridged: as §3
Assay [11] in a line: qHTS of pediatric cancer cell lines to identify multiple opportunities for drug repurposing: Primary screen for Saos-2 cells (AID 1347097). Also: nearly all actives have a fitted effect of over 40% in size. Also: potency is read from the fitted curve at half-maximal effect. The procedure, abridged:
as §3

Assay [12] can be described thus: qHTS of pediatric cancer cell lines to identify multiple opportunities for drug repurposing: Primary screen for LAN-5 cells (AID 1347100). Also: potency is read from the fitted curve at half-maximal effect. The procedure, abridged:
as §1

Assay [13] can be described thus: qHTS of pediatric cancer cell lines to identify multiple opportunities for drug repurposing: Primary screen for RD cells (AID 1347104). Also: nearly all actives have a fitted effect of over 55% in size. Also: potency is read from the fitted curve at half-maximal effect. Summed up:
as §3

Assay [14] can be described thus: qHTS of pediatric cancer cell lines to identify multiple opportunities for drug repurposing: Primary screen for Rh30 cells (AID 1347107). Also: series mostly up to about 46 µM; nearly all actives have a fitted effect of over 75% in size. The procedure, abridged: as §1
A short description of assay [15]: qHTS of pediatric cancer cell lines to identify multiple opportunities for drug repurposing: Primary screen for Rh41 cells (AID 1347108). Also: nearly all actives have a fitted effect of over 70% in size. Also: potency is read from the fitted curve at half-maximal effect. Summed up:
as §3

Assay [16] can be described thus: qHTS of pediatric cancer cell lines to identify multiple opportunities for drug repurposing: Primary screen for BT-37 cells (AID 1347094). Also: potency is read from the fitted curve at half-maximal effect. Summed up: as §3
A short description of assay [17]: qHTS of pediatric cancer cell lines to identify multiple opportunities for drug repurposing: Primary screen for BT-12 cells (AID 1347101). Also: nearly all actives have a fitted effect of over 25% in size. Also: potency is read from the fitted curve at half-maximal effect. Summed up:
as §2

Assay [18] is described as follows: qHTS of pediatric cancer cell lines to identify multiple opportunities for drug repurposing: Confirmatory screen for NB1643 cells (AID 1347109). Also: nearly all actives have a fitted effect of over 45% in size. The procedure, abridged:
as §1

A short description of assay [19]: qHTS of pediatric cancer cell lines to identify multiple opportunities for drug repurposing: Confirmatory screen for SK-N-MC cells (AID 1347111).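 Also: cells exposed to compound for 48 h before the readout; nearly all actives have a fitted effect of over 70% in size.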 Summed up:
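SK-N-MC cells at 500-1,000 cells/well in growth media were pre-incubated 5 h, then exposed to compounds at 11-point dilutions for 48 h at 37 degrees C, 5% CO2. Viability was read as CellTiter-Glo luminescence.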

Assay [20] can be described thus: qHTS of pediatric cancer cell lines to identify multiple opportunities for drug repurposing: Confirmatory screen for BT-12 cells (AID 1347112). Also: nearly all actives have a fitted effect of over 55% in size. The procedure, abridged: as §1

With `CC[C@@H](C)[C@H](NC(=O)[C@H](CC1CCCCC1)NC(=O)c1ccno1)C(=O)N1CCC2(CCc3ccccc32)CC1`, the Potency entry in assay [1], in assay [3], in [4], in assay [6], in assay [8] and in assay [9] was “inactive” each time. For the same compound, the Potency in assay [2] was 8.33 µM (active); in [5] it was 23.5 µM (active); in [7], 17.2 µM (active).
On to `Nc1nccc(-c2ccc3noc(-c4ccc(Cl)cc4)c3c2)n1`, for which the Potency in assay [1] is 7.43 µM (active); in assay [2], 10.5 µM (active); in assay [5] it was 16.6 µM (active). The Potency result in assay [10], in [3], in assay [11], in assay [12], in [6] and in assay [13] was “inactive” in each case. The Potency result in assay [8], in [14] and in assay [15] was “inactive” in each case.
With `COc1ccc(C2=N[C@H](c3ccc(Cl)cc3)[C@H](c3ccc(Cl)cc3)N2C(=O)N2CCNC(=O)C2)c(OC(C)C)c1`, the Potency is 14.8 µM (active) in assay [1]; 2.64 µM (active) in assay [2]; 7.69 µM (active) in [16]; 0.743 µM (active) in assay [10]; 23.5 µM (active) in assay [11]; 3.83 µM (active) in assay [4]. For the same compound, the Potency was 2.64 µM (active) in [5]; 2.35 µM (active) in assay [12]; 24.3 µM (active) in assay [17]; 5.26 µM (active) in assay [6]; 18.7 µM (active) in [15]. Also, the Potency entry in assay [9] is “inactive”.
`Cc1cn[nH]c1`: the Potency entry in assay [1], in assay [2], in [3], in [11], in assay [4] and in assay [5] was “inactive” in each case. Moreover, the Potency result in [12], in assay [6], in assay [8], in assay [9], in [14] and in assay [18] was “inactive” throughout. Further, the Potency entry in [19] and in assay [20] was “inactive” each time. Further, the Potency in assay [7] is 0.611 µM (active).
Take `OCCC#Cc1nc(-c2ccc(F)cc2)c(-c2ccncc2)n1CCCc1ccccc1`: the Potency in assay [1] is 18.7 µM (active); in assay [2], 18.7 µM (active); in assay [10] it was 16.6 µM (active); in [12], 16.6 µM (active); in assay [7], 27.3 µM (active); in assay [8], 29.6 µM (active). The Potency in [15] was 18.7 µM (active). In addition, the Potency result in assay [4] and in assay [9] was “inactive” in each case.
For `O=c1[nH]c(-c2ccc(C(F)(F)F)cc2)nc2c1CSCC2`, the values for the Potency in assay [1] and in [2] were 14.8 µM (active) and 13.2 µM (active), respectively. Also, the Potency result in assay [3], in assay [12], in [6] and in assay [9] was “inactive” in each case.
Consider `CC(C)(C)OC(=O)CN(Cc1ccc(Cl)cc1)Cc1ccc([N+](=O)[O-])s1`, for which the Potency result in assay [1], in assay [16], in assay [3], in [4], in assay [12] and in assay [6] was “inactive” throughout. Further, the Potency entry in assay [8], in assay [9] and in [14] was “inactive” in each case. For the same compound, the Potency in [2] is 20.9 µM (active).
Take `Fc1ccc(Cl)cc1-c1nc(Nc2ccncc2)c2nccnc2n1`: the Potency entry in assay [1], in assay [2], in assay [10], in assay [3], in assay [4] and in assay [5] was “inactive” each time. In addition, the Potency entry in assay [12], in assay [17], in assay [6], in assay [7], in [13] and in assay [8] was “inactive” in each case. The Potency entry in [9], in assay [14] and in assay [15] was “inactive” each time.
Regarding `Cc1ccc(NC(=O)c2cccc(C(C)(C)C#N)c2)cc1Nc1ccc2ncn(C)c(=O)c2c1`, the Potency in [1] is 14.8 µM (active); in [2], 18.7 µM (active); in assay [10], 5.26 µM (active); in assay [4] it was 24.1 µM (active); in assay [5], 18.7 µM (active); in [13] it was 1.18 µM (active). The Potency entry in assay [8] and in [9] was “inactive” throughout.
In the case of `CCCn1c(=O)c2[nH]c(C34CC5CC3C[C@@H](C5)C4)nc2n(CCC)c1=O`, the Potency in [1] was 18.7 µM (active); in assay [2], 10.5 µM (active). In addition, the Potency result in [16], in [3], in assay [4], in assay [17] and in assay [9] was “inactive” throughout.
